# Measurements: PubChem BioAssay (Tox21)
# Results filed as inconclusive are left out. Calls of active or inactive are those of the source. The call rests on the fitted dose curve; in most records, active means well fitted curve in the direction sought with a large enough effect in the signal ratio in the repeat runs (not every such curve was filed as active); inconclusive means weak or mixed curves, or effect the other way; inactive means no such curve, though single readings can be large or run the other way; the % refers to the signal ratio.
# Biological target: Estrogen receptor (Homo sapiens) (UniProt P03372)
# Sequence (P03372 whole entry, looked up): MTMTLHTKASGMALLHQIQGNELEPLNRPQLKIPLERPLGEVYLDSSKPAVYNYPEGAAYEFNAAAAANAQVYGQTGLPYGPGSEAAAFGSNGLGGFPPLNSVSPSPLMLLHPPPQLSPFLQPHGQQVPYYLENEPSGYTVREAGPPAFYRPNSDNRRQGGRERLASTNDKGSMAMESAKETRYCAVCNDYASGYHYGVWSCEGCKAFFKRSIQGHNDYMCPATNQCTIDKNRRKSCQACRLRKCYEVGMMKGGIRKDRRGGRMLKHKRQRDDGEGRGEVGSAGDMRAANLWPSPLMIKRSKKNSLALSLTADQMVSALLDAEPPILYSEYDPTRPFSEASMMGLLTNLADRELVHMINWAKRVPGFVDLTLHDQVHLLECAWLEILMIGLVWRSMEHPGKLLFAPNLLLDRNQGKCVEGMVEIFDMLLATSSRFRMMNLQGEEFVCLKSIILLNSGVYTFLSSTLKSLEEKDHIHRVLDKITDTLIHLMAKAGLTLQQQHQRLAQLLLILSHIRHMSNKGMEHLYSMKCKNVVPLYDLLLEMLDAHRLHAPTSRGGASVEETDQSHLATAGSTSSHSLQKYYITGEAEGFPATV
# Experiment: qHTS assay to identify small molecule antagonists of the estrogen receptor alpha (ER-alpha) signaling pathway (AID 743069)
# Settings: HEK293 ER-alpha-UAS-bla, beta-lactamase ratio, antagonist mode; series mostly up to 69.4 µM; activity, negative = inhibition: at the top concentration
# Excerpt: National Center for Advancing Translational Sciences [NCATS]
# NIH Chemical Genomics Center [NCGC]
# U.S. Environmental Protection Agency [EPA]
# National Institutes of Environmental Health Sciences [NIEHS]
# National Toxicology Program [NTP]
# U.S. Food and Drug Administration [FDA]
# Estrogen receptor (ER), a nuclear hormone receptor, plays an important role in development, metabolic homeostasis and reproduction. Two subtypes of ER, ER-alpha and ER-beta have similar expression patterns with some uniqueness in both types. Endocrine disrupting chemicals (EDCs) and their interactions with steroid hormone receptors like ER causes disruption of normal endocrine function. To identify the compounds that inhibit ER signaling, an ER-alpha-UAS-bla GripTiteTM cell line (Invitrogen, Carlsbad, CA, USA) containing a beta-lactamase reporter gene under the control of an Upstream Activator Sequence (UAS) stably integrated into HEK293 cells was used to screen the Tox21 10K compound library.
# Tox21 Assay Protocol Summary:
# ER-alpha-bla cells were cultured in assay medium containing 2% charcoal stripped FBS overnight in the culture flasks before the assay was performed. The cells were dispensed at 5,000 cells/5 uL of assay medium per well into black wall/clear-bottom 1536-well plates using a Multidrop Combi (ThermoFisher Scientific, Waltham, MA) dispenser. After the assay plates were incubated at a 37C and 5% CO2 for 4 hr, 23 nL of compounds dissolved in DMSO, positive controls or DMSO only was transferred to the assay plate by a Pintool station (Kalypsys, San Diego, CA), followed by addition of 1 uL of 17beta-estradiol in assay medium using a Flying Reagent Dispenser (Aurora Discovery, San Diego, CA). The plates were incubated at 37C and 5% CO2 for 18 hr. Then 1 uL of LiveBLAzerTM B/G FRET substrate was added using a Flying Reagent Dispenser, the plates were incubated at room temperature for 2 hours, and fluorescence intensity was measured by an Envision plate reader (PerkinElmer, Shelton, CT).
# On the % scale 0 is the no-effect control and ±100 the full control effect; potency means the concentration at half of the fitted maximal effect.
Structure (SMILES),"activity, negative = inhibition",Potency
Nc1ccn(C[C@@H](CO)OCP(=O)(O)O)c(=O)n1,-22.6% (inactive),–
COc1ccc(CCNCC(O)COc2cccc(C)c2)cc1OC (stereo not given),-7.95% (inactive),–
CC(C)Cc1ccc([C@@H](C)C(=O)NS(C)(=O)=O)cc1,-13.6% (inactive),–
CC1CCC(NC(=O)N(CCCl)N=O)CC1 (stereo not given),2.69% (inactive),–
CC(=O)O[C@H]1CC[C@@]2(C)C(=CC[C@@H]3[C@@H]2CC[C@]2(C)C(c4cccnc4)=CC[C@@H]32)C1,7.55% (inactive),–
O=C(O)c1ccc(OCCn2ccnc2)cc1,8.25% (inactive),–
CC(C)CCC[C@@H](C)[C@H]1CC(=O)C2=C3CC[C@H]4C[C@@H](O)CC[C@]4(C)[C@H]3CC[C@@]21C,-16.9% (inactive),–
COC(=O)CCC(=O)CN,-9.99% (inactive),–
CO/N=C(\C(=O)N[C@@H]1C(=O)N2C(C(=O)OCOC(=O)C(C)(C)C)=C(/C=C\c3scnc3C)CS[C@H]12)c1csc(N)n1,-22.1% (inactive),–
C=C[C@]1(C)C[C@@H](OC(=O)CSCCN(CC)CC)[C@]2(C)[C@H](C)CC[C@]3(CCC(=O)[C@H]32)[C@@H](C)[C@@H]1O,-27.7% (inactive),–
CO[C@H]1C[C@@H]2CC[C@@H](C)[C@@](O)(O2)C(=O)C(=O)N2CCCC[C@H]2C(=O)O[C@H]([C@H](C)C[C@@H]2CC[C@@H](OC(=O)C(C)(CO)CO)[C@H](OC)C2)CC(=O)[C@H](C)/C=C(\C)[C@@H](O)[C@@H](OC)C(=O)[C@H](C)C[C@H](C)/C=C/C=C/C=C/1C,10.6% (inactive),–
C=C1CC[C@@H]2[C@](C)(CO)[C@H](O)CC[C@@]2(C)[C@@H]1C/C=C1/C(=O)OC[C@H]1O,-20.5% (inactive),–
COc1ccc(/C=C/C(=O)OCCC(C)C)cc1,1.66% (inactive),–
NS(=O)(=O)c1cc2c(cc1Cl)NC(Cc1ccccc1)NS2(=O)=O (stereo not given),-11% (inactive),–
O=P(O)(O)OC[C@H](O)CO,1.4% (inactive),–
NCCCC[C@H](N)C(=O)O,4.69% (inactive),–
CC1C(=O)CC2C3(C)CCC2(C(C)C(=O)O)C(=O)C13 (stereo not given),16.3% (inactive),–
CN1CCCC(CN2c3ccccc3Sc3ccccc32)C1 (stereo not given),–,19 µM [inhibitor] (active)
Cc1cccc(C)c1Nc1ncccc1C(=O)O,-13.1% (inactive),–
CN(C)c1ccc(C(=C2C=CC(=[N+](C)C)C=C2)c2c(O)c(S(=O)(=O)[O-])cc3cc(S(=O)(=O)O)ccc23)cc1,2.57% (inactive),–

Structure (SMILES),"activity, negative = inhibition",Potency
S=C1SCN(Cc2ccccc2)CN1Cc1ccccc1,-2.15% (inactive),–
N[C@H](CCC(=O)O)C(=O)O,17.6% (inactive),–
CC(C)[C@@H](C)/C=C/[C@@H](C)[C@H]1CC[C@H]2/C(=C/C=C3\C[C@@H](O)CC[C@@H]3C)CCC[C@]12C,-14.3% (inactive),–
CC(C)[C@@H](N)C(=O)O,9.54% (inactive),–
Cc1cc(C(=O)NNCc2ccccc2)no1,5.04% [at 32.6 µM] (inactive),–
O=P(O)(O)OC(Cn1cncn1)(Cn1cncn1)c1ccc(F)cc1F,-26.9% (inactive),–
COC(=O)[C@H]1[C@H]2C[C@@H]3c4[nH]c5cc(OC)ccc5c4CCN3C[C@H]2C[C@H](OC)[C@@H]1OC,-5.18% (inactive),–
CCN(CC)CCC(=O)N1c2ccccc2Sc2ccc(C(F)(F)F)cc21,8.59% (inactive),–
C/C(=C(\CCOC(=O)c1ccccc1)SS/C(CCOC(=O)c1ccccc1)=C(/C)N(C=O)Cc1cnc(C)nc1N)N(C=O)Cc1cnc(C)nc1N,-13.7% (inactive),–
NCCCC[C@H](NC(=O)[C@@H]1CCCN1C(=O)[C@@H]1CSSC[C@H](N)C(=O)N[C@@H](Cc2ccccc2)C(=O)N[C@@H](Cc2ccccc2)C(=O)N[C@@H](CCC(N)=O)C(=O)N[C@@H](CC(N)=O)C(=O)N1)C(=O)NCC(N)=O,0.283% (inactive),–
O=C(NOC[C@H](O)CO)c1ccc(F)c(F)c1Nc1ccc(I)cc1F,-15.1% (inactive),–
O=P(O)(O)C(O)(Cc1cnc2ccccn12)P(=O)(O)O,-19.6% (inactive),–
CN=C(NC)NCc1ccccc1,-9.6% (inactive),–
CCCCCCCCCCCCCCCC(=O)OC[C@@H](NC(=O)C(Cl)Cl)[C@H](O)c1ccc([N+](=O)[O-])cc1,-17.9% (inactive),–
O=C(c1cc2ccccc2o1)N1CCN(Cc2ccccc2)CC1,1.29% (inactive),–
Cn1nnnc1SCC1=C(C(=O)O)N2C(=O)[C@@H](NC(=O)[C@H](O)c3ccccc3)[C@H]2SC1,2.22% [at 32.6 µM] (inactive),–
CC1(C)S[C@@H]2[C@H](NC(=O)Cc3ccccc3)C(=O)N2[C@H]1C(=O)O,2.22% (inactive),–
NC[C@@H]1O[C@H](O[C@H]2[C@@H](O)[C@H](O[C@@H]3[C@@H](O)[C@H](N)C[C@H](N)[C@H]3O[C@H]3O[C@H](CN)[C@@H](O)[C@H](O)[C@H]3N)O[C@@H]2CO)[C@H](N)[C@@H](O)[C@@H]1O,-18.6% (inactive),–
O=C1NCCN1c1ncc([N+](=O)[O-])s1,4.26% [at 32.6 µM] (inactive),–
O=C(CO)[C@@H](O)[C@H](O)[C@@H](O)C(=O)O,12.8% (inactive),–
